From PubChem BioAssay (Tox21) come the findings set out here.

Assay [1] can be described thus: qHTS assay to identify small molecule agonists of the estrogen receptor alpha (ER-alpha) signaling pathway in the presence of an antagonist - cell viability counter screen (AID 1259386).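 Note: cells exposed to compounds for 22 h at 37 °C before the viability read; nearly all actives have a fitted effect of over 30% in size.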 Note: potency is the fitted concentration of half-maximal effect. The procedure, abridged: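 Cells are starved of estrogens for 5 days in charcoal-stripped serum, seeded for 24hr and co-treated with ICI-182,780 (10.0nM final) and test compounds. After 22hr at 37C, viability is read as CellTiter-Fluor fluorescence.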
For orientation: In qHTS, concentration-response curves come from the screen itself.

The target of assay [2] is Progesterone receptor (Homo sapiens) (UniProt P06401). Description: qHTS assay to identify small molecule agonists of the progesterone receptor (PR) signaling pathway (AID 1346784; calls by dose curve; note: nearly all actives have a fitted effect of over 30% in size). A digest of the protocol:
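Seed PR-UAS-bla HEK 293T cells (2% charcoal-stripped FBS), incubate 6 hr at 37C; add compounds in DMSO, 16 hr at 37C; add LiveBLAzer B/G substrate, 2 hr RT; read fluorescence intensity.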

For assay [3] the target is unchanged. Description: qHTS assay to identify small molecule antagonists of the progesterone receptor (PR) signaling pathway (AID 1346795; active = well fitted inhibition curve with a large enough effect in the signal ratio in the repeat runs, not every such curve was filed as active; the % refers to the signal ratio; note: potency is the fitted concentration of half-maximal effect). A digest of the protocol:
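Screening used a GripTite HEK293T line with PR-responsive UAS-beta-lactamase. Cells were challenged with compound in the presence of 1 nM R5020 final for 16 hr at 37C; B/G FRET substrate, 2 hr room temperature, fluorescence.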

Assay [4] in a line: qHTS assay to identify small molecule antagonists of the progesterone receptor (PR) signaling pathway - cell viability counter screen (AID 1346798). Note: nearly all actives have a fitted effect of over 50% in size. Note: potency is the fitted concentration of half-maximal effect. The procedure, abridged:
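Measures cytotoxicity in parallel with the PR antagonist reporter read: HEK293T PR-UAS-bla cells get compound and R5020 for 16 hr, and remaining viable cells are quantified by CellTiter-Glo luminescence.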

The nature of assay [5]: qHTS assay to identify small molecule agonists of the progesterone receptor (PR) signaling pathway - cell viability counter screen (AID 1346799; calls by dose curve; note: nearly all actives have a fitted effect of over 45% in size; note: potency is the fitted concentration of half-maximal effect). A digest of the protocol: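 Using the same plates as the PR reporter screen, HEK293T PR-UAS-bla cells received compounds for 16 hr at 37C and were then lysed with CellTiter-Glo; luminescence was read 30 min later at room temperature.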

A short description of assay [6]: qHTS assay to identify small molecule agonists of the TGF-beta/Smad signaling pathway - cell viability counter screen (AID 1346829). Note: top concentration of the series differs between compounds; nearly all actives have a fitted effect of over 45% in size. A digest of the protocol: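 CellTiter-Glo luminescence readout; SBE-bla HEK 293T cells, overnight plating, compound 5 hr at 37 C/5% CO2, then bla substrate 2 hr RT, then CellTiter-Glo 30 min RT.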
Assay [7] can be described thus: qHTS assay to identify small molecule agonists of the TGF-beta/Smad signaling pathway (AID 1346859; active = well fitted activation curve with a large enough effect in the signal ratio in the repeat runs, not every such curve was filed as active; the % refers to the signal ratio; note: series mostly up to about 77 µM). A digest of the protocol:
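Beta-lactamase reporter activity downstream of Smad binding elements was measured in stably transfected HEK 293T cells; compounds were incubated for 5 hr, substrate for 2 hr at room temperature.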

Assay [8] concerns the target Thyrotropin-releasing hormone receptor (Homo sapiens) (UniProt P34981). Put plainly: qHTS assay to identify small molecule antagonists of the thyrotropin-releasing hormone receptor (TRHR) signaling pathway (AID 1346877; active = well fitted inhibition curve with a large enough effect in the repeat runs, not every such curve was filed as active; note: series mostly up to about 51 µM). The procedure, abridged: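 Cells (TRHR-HEK293) are plated and kept 18 h at 37 °C/5% CO2. A calcium-sensitive dye is added for 2 h, compound follows for 5 min at room temperature, and TRH is then given at 1 nM final.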

A short description of assay [9]: qHTS assay to identify small molecule antagonists of the TGF-beta/Smad signaling pathway - cell viability counter screen (AID 1346824). Note: nearly all actives have a fitted effect of over 50% in size. The procedure, abridged:
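SBE-bla HEK 293T cells were plated overnight at 37 C, then given compounds in DMSO plus TGF-beta1 (added as 0.25 ng/mL solution) for 5 hr. After the bla read, CellTiter-Glo was added to the same wells and luminescence read after 30 min at room temperature.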

Records with an inconclusive call do not appear. The source made the active and inactive calls. Unless noted, calls come from the whole dose curve; as a rule, active = well fitted curve in the direction sought with a large enough effect in the repeat runs; inconclusive = weak or mixed curves; inactive = no such curve, though single readings can be large; an effect the other way counts as inactive or inconclusive.

Sequence of Thyrotropin-releasing hormone receptor (Homo sapiens) (P34981 whole entry, looked up): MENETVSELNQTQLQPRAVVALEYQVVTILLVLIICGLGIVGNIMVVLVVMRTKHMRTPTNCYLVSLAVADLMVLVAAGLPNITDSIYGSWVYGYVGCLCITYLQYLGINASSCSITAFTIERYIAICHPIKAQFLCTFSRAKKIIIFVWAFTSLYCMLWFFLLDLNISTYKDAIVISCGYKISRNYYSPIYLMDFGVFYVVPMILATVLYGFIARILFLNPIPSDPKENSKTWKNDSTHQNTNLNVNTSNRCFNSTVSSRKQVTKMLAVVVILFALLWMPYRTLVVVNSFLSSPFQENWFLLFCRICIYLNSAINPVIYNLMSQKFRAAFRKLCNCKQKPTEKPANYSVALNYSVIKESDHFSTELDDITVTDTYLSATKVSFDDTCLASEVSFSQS
Sequence of Progesterone receptor (Homo sapiens) (P06401 whole entry, looked up): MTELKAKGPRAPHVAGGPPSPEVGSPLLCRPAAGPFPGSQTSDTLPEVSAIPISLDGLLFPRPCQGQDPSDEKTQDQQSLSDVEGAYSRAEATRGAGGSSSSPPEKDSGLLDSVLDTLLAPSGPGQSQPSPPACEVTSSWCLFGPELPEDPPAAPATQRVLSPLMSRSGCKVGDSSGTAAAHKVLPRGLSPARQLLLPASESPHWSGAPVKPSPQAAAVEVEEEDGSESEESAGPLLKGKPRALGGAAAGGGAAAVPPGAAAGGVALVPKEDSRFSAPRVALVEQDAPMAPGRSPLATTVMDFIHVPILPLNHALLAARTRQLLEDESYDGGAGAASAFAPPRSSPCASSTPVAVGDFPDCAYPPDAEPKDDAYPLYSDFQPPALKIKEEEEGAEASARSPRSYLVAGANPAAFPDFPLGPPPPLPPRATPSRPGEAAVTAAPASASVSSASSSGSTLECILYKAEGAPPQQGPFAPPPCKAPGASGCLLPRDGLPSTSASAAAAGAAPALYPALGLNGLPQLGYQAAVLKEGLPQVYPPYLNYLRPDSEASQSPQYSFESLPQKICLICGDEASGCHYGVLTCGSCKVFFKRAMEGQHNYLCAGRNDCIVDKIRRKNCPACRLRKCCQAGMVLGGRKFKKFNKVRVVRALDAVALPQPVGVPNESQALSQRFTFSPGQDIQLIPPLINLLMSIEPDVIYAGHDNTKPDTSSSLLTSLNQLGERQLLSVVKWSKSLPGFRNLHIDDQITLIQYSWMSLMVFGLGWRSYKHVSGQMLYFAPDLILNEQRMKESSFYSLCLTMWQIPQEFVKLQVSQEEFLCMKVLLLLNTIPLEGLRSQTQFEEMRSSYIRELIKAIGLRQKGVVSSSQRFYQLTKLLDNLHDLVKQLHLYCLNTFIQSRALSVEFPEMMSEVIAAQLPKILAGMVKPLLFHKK

In the case of `CCCOC(=O)c1c(Cl)c(Cl)c(Cl)c(Cl)c1C(=O)OCCC`, the Potency result in [1], in [2], in assay [4], in assay [5], in [6] and in [7] was “inactive” throughout. Also, in [3], the Potency is 17.2 µM (active). Moreover, in assay [8], the molecule was classed as inactive.

With `CCN(Cc1cccc(S(=O)(=O)O)c1)c1ccc(C(=C2C=CC(=[N+](CC)Cc3cccc(S(=O)(=O)O)c3)C=C2)c2ccc(O)cc2S(=O)(=O)[O-])cc1`, the Potency in [1] was 16.6 µM (active). Besides, the Potency result in [2], in [3], in [5] and in assay [7] was “inactive” in each case.

`Nc1ccc(NC(=O)c2ccc(N)cc2)cc1`: the Potency entry in [1], in assay [3], in assay [4] and in assay [6] was “inactive” in each case. Further, the Potency in [5] is 54.5 µM (active). The molecule was called inactive in [9] and in assay [8].

For `c1ccc(CNc2ncnc3c2ncn3C2CCCCO2)cc1` (centres undefined), the Potency result in assay [1], in assay [2], in assay [3], in assay [4], in [6] and in [7] was “inactive” in each case. Also, in assay [9], the molecule was classed as inactive.

Take `CC(O)Cn1cnc2c1c(=O)n(C)c(=O)n2C` (centres undefined): the Potency entry in assay [1], in [2], in assay [3], in [4], in assay [5] and in assay [6] was “inactive” each time. Moreover, the Potency entry in assay [7] was “inactive”. Moreover, the result in assay [9] was inactive.

For `Cc1cc(CCCOc2c(C)cc(-c3noc(C(F)(F)F)n3)cc2C)on1`, the Potency result in assay [1], in [2], in assay [5], in assay [6] and in assay [7] was “inactive” in each case. For the same molecule, the call in [9] and in assay [8] was inactive.

As to `CC1CCCC(=O)C1=O` (centres undefined), the Potency entry in [1], in assay [2], in assay [3], in assay [4], in [5] and in [6] was “inactive” in each case. In addition, in assay [7], the Potency result was “inactive”.

In the case of `CC(C)N=C=NC(C)C`, the Potency result in assay [1], in [2], in [3], in assay [5], in [6] and in assay [7] was “inactive” each time.

As to `Cc1ccc(N(CCO)CCO)cc1`, the Potency result in assay [1], in [3], in assay [4], in assay [5] and in assay [6] was “inactive” throughout. Besides, the outcome in [9] was inactive.

Turning to `CC(C(=O)O)c1ccc(C(=O)c2cccs2)cc1` (centres undefined), the Potency entry in [1], in assay [2], in assay [3], in [4], in [5] and in assay [6] was “inactive” each time. Also, in [7], the Potency result is “inactive”. For the same molecule, the result in [9] and in [8] was inactive.

Turning to `COc1ccc(C2C(=O)c3ccccc3C2=O)cc1`, the Potency entry in assay [1], in assay [2], in assay [3], in assay [4], in [5] and in assay [6] was “inactive” throughout. For the same molecule, the Potency result in assay [7] is “inactive”. Further, the call in assay [9] and in assay [8] was inactive.

Take `CCOCCC(=O)OCC`: the Potency entry in [1], in assay [2], in assay [3], in [4], in assay [5] and in assay [6] was “inactive” in each case. For the same molecule, the Potency entry in assay [7] is “inactive”. Moreover, the outcome in assay [9] and in [8] was inactive.

On to `O=C1c2ccccc2C(=O)c2c(O)ccc(O)c21`, for which the Potency entry in [1], in [3], in assay [5] and in assay [6] was “inactive” throughout. The call in assay [8] was inactive.

Consider `CCN(CC)c1ccc(C(=C2C=CC(=[N+](CC)CC)C=C2)c2ccc(S(=O)(=O)O)cc2S(=O)(=O)[O-])cc1`, for which the Potency in assay [1] is 17.2 µM (active); in assay [4] it was 30.6 µM (active); in [5], 24.3 µM (active). The Potency entry in assay [2], in assay [3] and in assay [7] was “inactive” each time.

Turning to `CC(C)COC(=O)c1ccc(O)cc1`, the Potency entry in assay [1], in [2], in assay [4], in assay [6] and in assay [7] was “inactive” in each case. Besides, the call in assay [9] and in assay [8] was inactive.

As for `CC1CCCO1` (centres undefined), the Potency result in assay [1], in assay [4], in assay [5], in assay [6] and in [7] was “inactive” in each case. Moreover, the outcome in assay [9] and in [8] was inactive.

On to `C[C@@H]1[C@H](O)[C@@H](C)/C=C/C=C\C=C\C=C\C=C\C=C\C=C\[C@H](O[C@@H]2O[C@H](C)[C@@H](O)[C@H](N)[C@@H]2O)C[C@@H]2O[C@](O)(C[C@@H](O)C[C@@H](O)[C@H](O)CC[C@@H](O)C[C@@H](O)CC(=O)O[C@H]1C)C[C@H](O)[C@H]2C(=O)O` (stereo in doubt), for which the Potency entry in assay [2] is “inactive”. The molecule was called inactive in assay [9].

As to `COc1ccc(CCN(C)CCCN2CCc3cc(OC)c(OC)cc3CC2=O)cc1OC`, the Potency result in assay [1], in [3], in assay [4], in [5], in assay [6] and in [7] was “inactive” in each case. In assay [9], the outcome was inactive.

Consider `CCCCCCCCCCCC(=O)OCC(O)CO` (centres undefined), for which the Potency result in assay [1], in assay [3], in assay [4], in assay [6] and in [7] was “inactive” throughout. In addition, the molecule was called inactive in [9].

As for `CC(=O)OCCC1CCCCC1`, the Potency result in assay [1], in assay [2], in assay [3], in assay [4], in assay [5] and in assay [6] was “inactive” in each case. Moreover, the Potency entry in assay [7] was “inactive”. Besides, the outcome in assay [9] and in assay [8] was inactive.

For `CCN(Cc1cccc(S(=O)(=O)O)c1)c1ccc(C(=C2C=CC(=[N+](CC)Cc3cccc(S(=O)(=O)O)c3)C=C2)c2ccccc2S(=O)(=O)[O-])cc1`, the Potency in assay [1] was 17.3 µM (active); in assay [5], 13.7 µM (active). Also, the Potency result in [2], in [3] and in assay [7] was “inactive” throughout.

For `COc1ccc(-c2cc(=S)ss2)cc1`, the Potency in assay [4] was 15 µM (active). Moreover, the outcome in [9] and in assay [8] was inactive. For the same molecule, the Potency entry in [6] was “inactive”.

As for `OCC(CO)n1cnc(-c2ccc(F)cc2)c1-c1ccnc(Oc2ccccc2)n1`, the Potency result in [1], in assay [2], in assay [3], in assay [4], in [5] and in assay [6] was “inactive” in each case. Also, the result in assay [9] and in assay [8] was inactive.
